From PubChem BioAssay (NCI)
The panel holds about 79,000 compounds, 15% with a hit somewhere; the sample as a whole holds those more often. Values without a mark were called inactive. Cut-off read from the data, not from the text of the source: active = growth inhibition above about 70%; inactive = the rest.

Experiment: NCI Yeast Anticancer Drug Screen. Data for the mlh1 rad18 strain (AID 175)
Details: S. cerevisiae mlh1 rad18 strain growth inhibition; at 50.0 µM; hits give high values
Summary of the method: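 In this whole-cell yeast screen, a strain with altered DNA damage repair is challenged with compound, and its growth is measured against matched vehicle-treated controls.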

Structure (SMILES)	growth inhibition
COc1ccc2c(c1)CCN1CCCc3ccc(OC)cc3C21 (stereo not given)	46.7%
O=C1CN(/C=C(\c2ccccc2)S(=O)Cc2ccccc2)C(=S)N1 (stereo not given)	-24.2%
COC1(OC)N=C(N)C2(C#N)C(C)CC(=O)N(N(C)C)C12C#N (stereo not given)	-34.9%
COc1ccc2ccccc2c1C=O	47.8%
CC(C)NC(=O)OCc1cn2c(c1COC(=O)NC(C)C)CCC2	35%
COC1(OC)C2(Cl)C3=CCCC=C3C1(Cl)C(Cl)=C2Cl	-6.65%
CS(=O)(=O)Cc1cc(-c2ccccc2)no1	9.85%
CC1=CN(c2ccccc2)S2=C1c1sc3c(c1N2c1ccc(Br)cc1)CCCC3 (stereo not given)	-52.2%
O=[N+]([O-])c1ccc(COP(=O)(OCc2ccc([N+](=O)[O-])cc2)OCc2ccc([N+](=O)[O-])cc2)cc1	4.75%
Cn1cnc(=O)c2n[nH]nc21	0.65%
O=c1c2ccccc2c(=O)n2n1CC=CC2	-1.9%
CC(C)CCC(C)(C)COC(=O)c1ccc([N+](=O)[O-])cc1 (tested in a mixture with another compound)	29.3%
CSCCC(NC(=O)c1cnc2ccccc2n1)C(=O)O (stereo not given)	-17.1%
COc1cccc(/C=C2/Sc3sc(C(C)=O)c(C)[n+]3C2=O)c1O	-9.6%
CC(=O)O[C@@H]1CC[C@@]2(C)C(=O)C34C[C@@]5(C)C([C@@H](C)CCCC(C)C)CCC5(C)[C@](O)(O3)C(=O)[C@H]4C2C1(C)C (stereo not given in full)	27.1%
